Tests used:
Test in all cases: DAPPL (digital affinity profiling via proximity ligation, sequencing); 10 mM Tris-HCl pH 7.5, 50 mM NaCl, 1 mM DTT, 4% glycerol, room temperature, 30 min; GST-TFs on glutathione beads, 16-mer random dsDNA library, 0.1% formaldehyde crosslink after washing; high values mean tight binding
FEV = biological target: T1, FEV (Homo sapiens, UniProt Q99581 1-238); conditions: protein: recombinant; tags: N-terminal GST; dsDNA, one strand shown
T1 sequence: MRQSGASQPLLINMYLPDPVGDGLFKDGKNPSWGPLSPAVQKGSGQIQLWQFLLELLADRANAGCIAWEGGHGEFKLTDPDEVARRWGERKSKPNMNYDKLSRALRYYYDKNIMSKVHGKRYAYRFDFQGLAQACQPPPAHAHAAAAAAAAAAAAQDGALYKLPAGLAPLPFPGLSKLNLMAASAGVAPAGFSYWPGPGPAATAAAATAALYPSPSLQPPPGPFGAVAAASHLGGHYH
Outline: (§1)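 A tag-only sample was pooled with DNA-barcoded human transcription factors that had been expressed in yeast as GST fusions and captured on glutathione beads. The pools were incubated for 30 min at room temperature with 200 nmole of a random double-stranded 16-mer DNA library in Tris/NaCl/DTT/glycerol buffer, then washed, crosslinked with 0.1% formaldehyde, proximity-ligated (BsaI/T4 ligase, 1 h, 37 °C), PCR-amplified and sequenced on an Illumina NextSeq500. Binding signal is each hexamer's read frequency for a factor divided by its frequency for the tag-only sample.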

ETV5 = ETV5 (Homo sapiens, UniProt P41161 1-510); conditions: protein: recombinant; tags: N-terminal GST; dsDNA, one strand shown
Outline: as §1

HSF1 = HSF1 (Homo sapiens, UniProt Q00613 1-529); conditions: protein: recombinant; tags: N-terminal GST; chain copies: 3; dsDNA, one strand shown
Outline: as §1

SPIC = biological target: T2, SPIC (Homo sapiens, UniProt Q8N5J4 1-248); conditions: protein: recombinant; tags: N-terminal GST; dsDNA, one strand shown
T2 sequence: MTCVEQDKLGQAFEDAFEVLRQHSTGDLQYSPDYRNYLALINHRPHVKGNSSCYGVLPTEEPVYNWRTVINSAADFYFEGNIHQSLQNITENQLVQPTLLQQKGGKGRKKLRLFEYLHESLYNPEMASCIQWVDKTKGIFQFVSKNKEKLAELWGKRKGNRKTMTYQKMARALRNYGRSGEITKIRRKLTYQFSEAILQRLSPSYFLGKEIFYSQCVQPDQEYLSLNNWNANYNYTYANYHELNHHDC
Outline: as §1

ELF4 = ELF4 (Homo sapiens, UniProt Q99607 1-663); conditions: protein: recombinant; tags: N-terminal GST; dsDNA, one strand shown
Outline: as §1

ELK4 = biological target: T3, ELK4 (Homo sapiens, UniProt P28324-2 1-405); conditions: protein: recombinant; tags: N-terminal GST; dsDNA, one strand shown
T3 sequence: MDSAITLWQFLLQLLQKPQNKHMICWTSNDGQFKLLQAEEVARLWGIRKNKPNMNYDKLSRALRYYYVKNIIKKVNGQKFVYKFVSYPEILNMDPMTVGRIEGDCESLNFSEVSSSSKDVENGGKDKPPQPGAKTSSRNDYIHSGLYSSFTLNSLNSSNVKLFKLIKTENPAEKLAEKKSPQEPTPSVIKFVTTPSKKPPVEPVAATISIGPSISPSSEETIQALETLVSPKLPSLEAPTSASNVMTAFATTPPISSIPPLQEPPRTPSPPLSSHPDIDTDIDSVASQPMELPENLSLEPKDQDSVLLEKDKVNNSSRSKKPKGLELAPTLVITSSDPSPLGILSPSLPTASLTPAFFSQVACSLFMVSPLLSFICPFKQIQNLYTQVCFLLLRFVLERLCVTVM
Outline: as §1

ETV2 = biological target: T4, ETV2 (Homo sapiens, UniProt O00321 1-342); conditions: protein: recombinant; tags: N-terminal GST; dsDNA, one strand shown
T4 sequence: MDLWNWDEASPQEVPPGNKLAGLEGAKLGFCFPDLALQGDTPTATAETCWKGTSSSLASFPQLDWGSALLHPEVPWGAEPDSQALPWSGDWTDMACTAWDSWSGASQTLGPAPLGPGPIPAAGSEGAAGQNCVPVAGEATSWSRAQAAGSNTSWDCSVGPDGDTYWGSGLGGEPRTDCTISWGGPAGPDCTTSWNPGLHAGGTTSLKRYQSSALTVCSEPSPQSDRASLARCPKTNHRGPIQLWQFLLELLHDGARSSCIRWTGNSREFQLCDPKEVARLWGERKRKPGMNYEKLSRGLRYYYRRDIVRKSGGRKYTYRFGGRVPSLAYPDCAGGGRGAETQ
Outline: as §1

ELF3 = biological target: T5, ELF3 (Homo sapiens, UniProt P78545 1-371); conditions: protein: recombinant; tags: N-terminal GST; dsDNA, one strand shown
T5 sequence: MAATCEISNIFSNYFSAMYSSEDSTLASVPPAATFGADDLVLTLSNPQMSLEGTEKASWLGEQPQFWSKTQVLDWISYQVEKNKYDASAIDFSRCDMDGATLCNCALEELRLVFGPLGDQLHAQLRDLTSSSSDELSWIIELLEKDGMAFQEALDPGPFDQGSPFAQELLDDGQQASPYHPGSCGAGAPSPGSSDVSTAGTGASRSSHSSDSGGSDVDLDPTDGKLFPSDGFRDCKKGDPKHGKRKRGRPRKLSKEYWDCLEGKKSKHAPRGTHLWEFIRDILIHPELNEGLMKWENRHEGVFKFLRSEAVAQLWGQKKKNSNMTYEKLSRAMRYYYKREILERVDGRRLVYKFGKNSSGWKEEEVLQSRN
Outline: as §1

CRX = CRX (Homo sapiens, UniProt O43186 1-299); conditions: protein: recombinant; tags: N-terminal GST; dsDNA, one strand shown
Outline: as §1

ETV1 = ETV1 (Homo sapiens, UniProt P50549 1-477); conditions: protein: recombinant; tags: N-terminal GST; dsDNA, one strand shown
Outline: as §1

CRX, sequence (O43186 whole entry): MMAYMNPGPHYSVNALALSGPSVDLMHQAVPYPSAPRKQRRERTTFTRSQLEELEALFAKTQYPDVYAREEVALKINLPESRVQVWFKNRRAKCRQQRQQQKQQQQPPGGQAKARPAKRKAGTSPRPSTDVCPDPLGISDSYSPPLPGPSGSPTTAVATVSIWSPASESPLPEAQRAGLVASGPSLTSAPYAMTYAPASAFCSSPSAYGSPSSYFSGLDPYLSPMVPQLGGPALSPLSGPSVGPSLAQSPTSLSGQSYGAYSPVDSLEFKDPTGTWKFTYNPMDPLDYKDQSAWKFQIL
ETV5, sequence (P41161 whole entry): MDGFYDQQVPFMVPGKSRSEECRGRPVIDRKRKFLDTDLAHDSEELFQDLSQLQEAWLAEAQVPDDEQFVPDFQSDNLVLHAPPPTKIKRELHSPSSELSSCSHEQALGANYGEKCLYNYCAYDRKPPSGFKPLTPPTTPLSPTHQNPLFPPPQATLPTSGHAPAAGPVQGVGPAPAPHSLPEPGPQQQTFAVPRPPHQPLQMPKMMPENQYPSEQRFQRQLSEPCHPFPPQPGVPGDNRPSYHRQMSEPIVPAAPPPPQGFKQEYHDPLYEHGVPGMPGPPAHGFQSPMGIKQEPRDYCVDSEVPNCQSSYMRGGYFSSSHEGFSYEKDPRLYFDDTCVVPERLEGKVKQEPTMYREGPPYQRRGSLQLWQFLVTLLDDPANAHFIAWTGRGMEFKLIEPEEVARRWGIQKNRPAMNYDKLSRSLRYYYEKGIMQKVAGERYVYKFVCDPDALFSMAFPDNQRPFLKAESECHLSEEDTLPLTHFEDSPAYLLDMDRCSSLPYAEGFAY
ELF4, sequence (Q99607 whole entry): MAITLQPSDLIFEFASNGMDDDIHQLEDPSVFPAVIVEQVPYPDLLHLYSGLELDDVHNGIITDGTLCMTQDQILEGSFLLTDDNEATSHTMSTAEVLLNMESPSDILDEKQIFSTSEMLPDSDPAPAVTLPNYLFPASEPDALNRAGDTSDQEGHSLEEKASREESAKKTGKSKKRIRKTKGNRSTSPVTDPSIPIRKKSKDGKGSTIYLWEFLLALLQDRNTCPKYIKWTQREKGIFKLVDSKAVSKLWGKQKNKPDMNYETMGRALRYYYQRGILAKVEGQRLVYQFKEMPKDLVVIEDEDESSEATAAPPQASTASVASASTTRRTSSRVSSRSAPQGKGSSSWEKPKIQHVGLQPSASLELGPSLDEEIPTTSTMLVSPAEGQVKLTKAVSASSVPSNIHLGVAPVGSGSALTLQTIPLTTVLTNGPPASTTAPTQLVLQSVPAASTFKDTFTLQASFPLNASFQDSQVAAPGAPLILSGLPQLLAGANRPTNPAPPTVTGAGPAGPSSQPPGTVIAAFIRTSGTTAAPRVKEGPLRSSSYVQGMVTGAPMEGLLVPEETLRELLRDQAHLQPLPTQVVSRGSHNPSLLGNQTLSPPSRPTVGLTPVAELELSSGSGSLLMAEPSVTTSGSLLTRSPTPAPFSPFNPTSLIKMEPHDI
HSF1, sequence (Q00613 whole entry): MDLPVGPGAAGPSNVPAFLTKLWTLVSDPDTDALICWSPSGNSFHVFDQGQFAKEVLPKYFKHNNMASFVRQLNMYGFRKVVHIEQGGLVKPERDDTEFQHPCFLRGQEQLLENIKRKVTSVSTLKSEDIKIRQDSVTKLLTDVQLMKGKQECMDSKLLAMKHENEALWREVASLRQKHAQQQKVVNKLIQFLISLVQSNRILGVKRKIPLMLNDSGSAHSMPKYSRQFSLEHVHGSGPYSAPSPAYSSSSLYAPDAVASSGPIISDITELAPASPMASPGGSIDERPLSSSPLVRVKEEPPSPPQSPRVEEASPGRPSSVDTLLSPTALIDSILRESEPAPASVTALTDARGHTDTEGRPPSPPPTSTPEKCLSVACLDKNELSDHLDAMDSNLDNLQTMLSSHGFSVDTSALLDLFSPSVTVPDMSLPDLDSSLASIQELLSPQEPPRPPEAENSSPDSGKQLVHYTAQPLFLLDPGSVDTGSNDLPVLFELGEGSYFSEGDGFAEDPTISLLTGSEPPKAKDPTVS
ETV1, sequence (P50549 whole entry): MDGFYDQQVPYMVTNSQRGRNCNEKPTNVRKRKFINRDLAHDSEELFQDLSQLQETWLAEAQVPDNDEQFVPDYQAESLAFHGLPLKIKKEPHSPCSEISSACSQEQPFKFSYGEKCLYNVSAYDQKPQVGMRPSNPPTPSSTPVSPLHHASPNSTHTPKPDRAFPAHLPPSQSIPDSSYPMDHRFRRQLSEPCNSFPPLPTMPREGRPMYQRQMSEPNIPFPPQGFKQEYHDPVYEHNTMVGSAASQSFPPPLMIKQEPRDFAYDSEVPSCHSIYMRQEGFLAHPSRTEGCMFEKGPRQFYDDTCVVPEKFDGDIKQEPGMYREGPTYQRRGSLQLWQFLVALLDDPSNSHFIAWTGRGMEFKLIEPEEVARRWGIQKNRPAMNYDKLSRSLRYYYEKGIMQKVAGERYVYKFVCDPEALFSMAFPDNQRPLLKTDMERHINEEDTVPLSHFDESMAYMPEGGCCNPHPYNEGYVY

Question: How did the binding signal (FEV) turn out when TAAGAT was run?
Answer: 1.15 fold enrichment (6-mer frequency, TF over GST control)

Question: And the binding signal (ETV5)?
Answer: 1.13 fold enrichment (6-mer frequency, TF over GST control)

Question: What about the binding signal (HSF1) of the same sequence?
Answer: 1.76 fold enrichment (6-mer frequency, TF over GST control)

Question: What about the binding signal (SPIC) of the same sequence?
Answer: 1.25 fold enrichment (6-mer frequency, TF over GST control)

Question: And the binding signal (ELF4)?
Answer: 1.21 fold enrichment (6-mer frequency, TF over GST control)

Question: And the binding signal (ELK4)?
Answer: 1.29 fold enrichment (6-mer frequency, TF over GST control)

Question: What about the binding signal (ETV2) of the same sequence?
Answer: 1.31 fold enrichment (6-mer frequency, TF over GST control)

Question: And the binding signal (ELF3)?
Answer: 1.3 fold enrichment (6-mer frequency, TF over GST control)

Question: And the binding signal (CRX)?
Answer: 2.49 fold enrichment (6-mer frequency, TF over GST control)

Question: And the binding signal (ETV1)?
Answer: 1.28 fold enrichment (6-mer frequency, TF over GST control)

Reference: publication PMC7862700, “An all-to-all approach to the identification of sequence-specific readers for epigenetic DNA modifications on cytosine”
